This is a sample that favours compounds with a hit; in the whole collection about 3% have one here.
GALK inhibitor = inhibitors of human galactokinase; P51570; Purified GALK, Kinase-Glo residual ATP luminescence; Potency, µM (titrated, usually from 57.5 µM), inactives show at the highest dose activity change, negative = inhibition, actives largely listed as inhibitors; 270,000 compounds, 0.007% hits; note: % is set by controls: 0 for no effect and ±100 for the full control effect
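Kinase-Glo Plus luminescence measured ATP left after a 1 h room-temperature reaction. The reaction used 5 nM GALK, 100 uM galactose and 35 uM ATP at pH 8.0 (20 mM HEPES, 5 mM MgCl2, 60 mM NaCl, 1 mM DTT, 0.01% BSA).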
Nrf2 inh = blocks Nrf2 signaling | A549 ARE-Fluc reporter, luciferase luminescence, 18-24 h | Potency, µM (doses to about 46 µM), for inactives: at the top dose activity change, negative = inhibition, hits mostly inhibitors | 360,000 compounds, 2.1% hits | AID 504444; note: % is set by controls: 0 for no effect and ±100 for the full control effect; nearly all actives have a fitted effect of over 60% in size
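In this cell-based qHTS, ARE-driven firefly luciferase in A549 cells reports Nrf2 activity; the luminescent signal after BugLite lysis is the measured value, with a prior CellTiter-Fluor read for cell health.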
Nrf2 ARE act = activators of Nrf2 (ARE) signaling; AREc32 ARE-luciferase reporter (MCF7-derived line), luminescence, 24 h; Potency, µM (doses to about 46.1 µM), without a hit: at the top dose activation, hits mostly activators; 410,000 compounds, 0.31% hits; note: % of control where 0% means no effect; nearly all actives have a fitted effect of over 65% in size
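Cells of the AREc32 ARE-luciferase line are plated in OPTI-MEM containing 5% FBS and left overnight at 37 deg C. Compounds are pinned in, incubation continues 24 hr, and firefly luciferase signal is then measured.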
A549 tox = counter-screen for Nrf2 inhibitors: cytotoxicity in A549 cells; 390,000 compounds, 0.16% hits; A549 ARE-Fluc cells, CellTiter-Fluor viability, 18-24 h; AID 504648; Potency, µM (titrated, usually from 46 µM), for the others: top-dose activity change, negative = cytotoxicity, usual class: inhibitors; note: % is set by controls: 0 for no effect and ±100 for the full control effect
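Cytotoxicity counterscreen: CellTiter-Fluor fluorescence was measured in A549 ARE_Fluc cells after 18-24 h of compound exposure in a concentration series. The subsequent BugLite luminescent read reports ARE-luciferase activity.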
TrxR1 inh = rat TrxR1 inhibition; O89049; recombinant rTrxR1, NADPH fluorescence consumption, selenite substrate; Potency, µM (doses to about 114 µM), inactives show top-dose activity change, negative = inhibition, actives largely listed as inhibitors; 390,000 compounds, 1% hits; note: % is set by controls: 0 for no effect and ±100 for the full control effect; nearly all actives have a fitted effect of over 65% in size
Target sequence (O89049 whole entry, looked up): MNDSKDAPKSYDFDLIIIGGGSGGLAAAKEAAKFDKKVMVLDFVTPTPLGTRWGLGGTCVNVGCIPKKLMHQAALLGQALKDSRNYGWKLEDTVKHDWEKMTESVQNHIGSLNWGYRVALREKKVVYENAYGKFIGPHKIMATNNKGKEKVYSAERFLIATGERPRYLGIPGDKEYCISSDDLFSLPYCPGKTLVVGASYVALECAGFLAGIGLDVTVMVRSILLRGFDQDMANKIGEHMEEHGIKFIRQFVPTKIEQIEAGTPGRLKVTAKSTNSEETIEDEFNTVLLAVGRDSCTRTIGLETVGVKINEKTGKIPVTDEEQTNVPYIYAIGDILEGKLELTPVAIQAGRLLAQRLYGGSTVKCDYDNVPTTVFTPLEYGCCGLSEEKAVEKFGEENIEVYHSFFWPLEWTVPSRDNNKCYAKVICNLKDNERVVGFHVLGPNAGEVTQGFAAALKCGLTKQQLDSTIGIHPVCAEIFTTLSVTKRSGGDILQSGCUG
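Rat TrxR1 (90 nM in the dispensed reagent) was pre-reduced with 400 uM NADPH for 5 min at room temperature, then incubated with compound for 15 min. After 400 uM selenite was added, NADPH fluorescence (Ex 340/Em 450 nm) was followed for 8 min.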
TrxR1 substrate = is turned over as a substrate by rat TrxR1; O89049; Potency, µM (series often up to 114 µM), for the others: at the highest dose activity change, negative = substrate turnover; 390,000 compounds, 0.01% hits; AID 588456; purified TrxR1 substrate turnover, NADPH consumption readout; note: % is set by controls: 0 for no effect and ±100 for the full control effect; nearly all actives have a fitted effect of over 50% in size
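Rat TrxR1, dispensed at 90 nM, was prereduced with 400 uM NADPH (final) for 5 min at ~22 deg C, then incubated with compound 15 min before 400 uM selenite. A first-read NADPH fluorescence drop versus no-compound background flagged substrates.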
Starred values were filed as active, the others as inactive; ? = inconclusive; / = no result shown; ! = not active in a repeat; [ ] = dose if it differs, or a comment. Calls come from the whole dose curve; as a rule, active = well fitted curve in the direction sought with a large enough effect; inconclusive = small, poorly fitted or top-dose-only effect, or another doubt; inactive = no such curve, though single readings can be large; an effect the other way counts as inactive or inconclusive. Potency is the fitted concentration of half-maximal effect.

SMILES | GALK inhibitor | Nrf2 inh | Nrf2 ARE act | A549 tox | TrxR1 inh | TrxR1 substrate
COc1cc(/C=N/N=C2/C(=O)Nc3ccccc32)cc(OC)c1O | 2% | 16% | 11µM* | 2% | -17% | -17%
COc1ccc(CCNC(=O)CCCn2c(=O)c3cccn3c3ccc(F)cc32)cc1OC | / | ? | 1% | 11% | 17% | 4%
O=c1oc2ccccc2cc1-c1ccc(O)cc1 | / | 19% | 7% | -1% | 28% | 18%
CCOc1ccccc1CNCc1c(C(=O)O)n(Cc2ccc(F)cc2)c2cc(C)ccc12 | / | ? | 0% | 18µM* | 21% | 1%
Cc1ccc(C(=O)Nc2cccnc2)cc1S(=O)(=O)N1CCCCCC1 | -7% | -3% | -1% | -3% | -11% | -7%
CC1(C)OC(=O)C2(Cc3ccc(Cl)cc3N3CCCC32)C(=O)O1 (stereo not given) | / | 6% | / | -1% | 16% | 4%
CC(=O)c1ccc(N2CCN(c3ccc(C(F)(F)F)cn3)CC2)cc1 | 0% | 9.2µM* | 0% | 0% | 16% | 4%
CC(C)(C)n1ncc2c(=O)n(Cc3ccccc3C#N)cnc21 | / | / | / | / | 17%[57.1 µM] | 4%
Cc1ccc(-c2nnc(NC(=O)c3ccc([N+](=O)[O-])o3)o2)c(C)c1 | / | ? | 7.1µM* | ? | ? | -18%
COc1cc(C(=O)Nc2ccc3nc(SCc4ccc(C)cc4)sc3c2)cc(OC)c1OC | / | ? | 4% | ? | 35% | 6%
Cc1ccccc1-c1noc(-c2ccc(N3CCCCC3)c([N+](=O)[O-])c2)n1 | / | 9% | -1% | 11% | -1% | -10%
O=C1CCc2cc(S(=O)(=O)Nc3ccc(Cl)c(Cl)c3)ccc2N1 | / | 3% | / | ? | / | /
Cc1ccc(-n2c(=O)c3ccccc3n(CC(=O)Nc3cccc(C(F)(F)F)c3)c2=O)cc1 | / | -25% | 6% | -16% | 13% | -1%
CCc1ccc(NC(=O)Cn2c(=O)c3cccn3c3ccccc32)cc1 | 1% | 23µM*! | 12% | 4% | 37% | 7%
O=C(/C=C/c1c(F)cccc1Cl)Nc1ncccn1 | 4% | ? | 7.9µM* | -5% | -3% | 3%
Cc1ccc(N=Cc2nc(-c3ccco3)oc2O)cc1 | 10% | 15% | 12% | -2% | -33% | 8%
O=C(c1ccc(Oc2ccc([N+](=O)[O-])cc2)cc1)N1CCCCCC1 | -2% | 5.8µM* | 0%[9.22 µM] | -10% | -1% | -5%
Cn1c(N)c(C(=O)COC(=O)c2ccc3c(c2)OCCO3)c(=O)n(C)c1=O | -1% | 0% | -1% | -1% | -2%[57.1 µM] | 5%[57.1 µM]
O=C(CCCN1C(=O)/C(=C/c2ccccc2Cl)SC1=S)N1CCOCC1 | -3% | -24% | 3% | -21% | -8% | -14%
COc1ccc(C(=O)Nc2cccc(-c3ccc4nncn4n3)c2)cc1OC | 0% | -16% | 3% | -3% | 23% | 6%
COc1cc(C(C2C(=O)CC(C)(C)CC2=O)C2C(=O)CC(C)(C)CC2=O)ccc1OC(C)=O | / | 8% | 0% | 1% | ? | 7%[57.1 µM]
c1ccc(-c2csc3ncnc(NCCN4CCOCC4)c23)cc1 | -1% | 15µM* | 0% | -18% | 37%[57.1 µM] | 3%[57.1 µM]
O=C(NCCc1ccc(Cl)cc1)c1ccc2c(c1)N(Cc1ccc(Cl)cc1)C(=O)CS2 | / | -10%[9.27 µM] | 0% | -29% | 19% | 11%[2.29 µM]
CN(CC(=O)Nc1ccc(F)c(Cl)c1)S(=O)(=O)c1cccc2nsnc12 | 0% | 26µM* | -1% | -14% | 1% | -9%
O=C1S/C(=C\c2ccc(N3CCOCC3)o2)C(=O)N1c1ccccc1 | -1% | -6% | 4% | ? | 4µM* | 5%[57.1 µM]
SMILES | GALK inhibitor | Nrf2 inh | Nrf2 ARE act | A549 tox | TrxR1 inh | TrxR1 substrate
COc1ccc(-c2csc(-c3ccc(O)cc3)n2)cc1 | 0% | -5% | 4% | -10% | 56µM* | 2%
CCOc1cc(C#N)c(NC(=O)c2ccc(OC)c(S(=O)(=O)N3CCCCC3)c2)cc1OCC | / | -14% | 0% | -11% | 15%[11.4 µM] | 11%
CCOc1ccc(C(=O)NCc2cccs2)cc1 | 5% | ? | 2% | -2% | 7% | -4%
Fc1ccc(Nc2nc(NCc3ccco3)c3ccccc3n2)cc1 | 2% | 18µM* | -1% | -11% | 30% | 18%
CC(C)N(CCC(=O)c1ccc2ccccc2c1)Cc1ccccc1 | / | ? | ? | ? | 3.2µM* | 25%[57.1 µM]
N#Cc1c(-c2ccc(Cl)cc2)no[n+]1[O-] | / | -8% | / | -4% | / | /
Cc1cc(C)c[n+](C(C)C(=O)c2ccc(-c3ccccc3)cc2)c1 (stereo not given) | 0% | 15µM* | 0% | -10% | -5% | 5%
O=C(OCc1nnc(-c2ccccc2)o1)c1ccc(Cl)cc1 | 3% | 17% | 0% | 1% | 11% | -9%
C=Cc1c(C)c2cc3[nH]c(cc4nc(cc5nc(cc1[nH]2)C(C)=C5CCC(=O)O)C(CCC(=O)O)=C4C)c(C)c3C=C | / | ? | 0% | ? | 5.3µM*! | 11%[57.1 µM]

Screens as filed in PubChem BioAssay.
